Assay results: PubChem BioAssay (Tox21)
Inconclusive results are not listed. Calls of active or inactive are those of the source. Unless noted, calls follow the shape of the dose curve; as a rule, active = well fitted curve in the direction sought with a large enough effect in the repeat runs; inconclusive = weak or mixed curves; inactive = no such curve, though single readings can be large; an effect the other way counts as inactive or inconclusive.

Assays:
[1] = qHTS assay to test for compound auto fluorescence at 535 nm (green) in HEK293 cells (AID 720680)
[2] = qHTS assay to test for compound auto fluorescence at 460 nm (blue) in HEK293 cell free culture (AID 720681)
Outline: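 Blue fluorescence (Ex 405/Em 460 nm, triamterene-equivalent) was read immediately after pin transfer of compound or DMSO into medium (DMEM, 10% FBS) without cells.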

[3] = qHTS assay to test for compound auto fluorescence at 590 nm (red) in HEK293 cell free culture (AID 720683)
Outline: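 Red-channel autofluorescence of compounds in culture medium (DMEM, 10% FBS), no cells, measured at 540/590 nm. Rose Bengal sodium is the reference fluorophore for equivalence.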

[4] = qHTS assay to test for compound auto fluorescence at 590 nm (red) in HepG2 cell free culture (AID 720684)
Outline: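 Steps: dispense MEM/10% FBS medium, no cells; pin compound or DMSO vehicle; read red channel, Ex/Em 540/590 nm. Output given as Rose Bengal sodium equivalents.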

[5] = qHTS assay to test for compound auto fluorescence at 460 nm (blue) in HepG2 cell free culture (AID 720685)
Outline: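 Compound (23 nL) or DMSO pinned into cell-free MEM with 10% FBS; blue fluorescence read at 405/460 nm excitation/emission, expressed as auto-fluorescence equivalency to triamterene.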

[6] = qHTS assay to test for compound auto fluorescence at 535 nm (green) in HepG2 cell free culture (AID 720686)
[7] = qHTS assay to identify small molecule antagonists of the glucocorticoid receptor (GR) signaling pathway - cell viability counter screen (AID 720693); also: nearly all actives have a fitted effect of over 55% in size
[8] = qHTS assay for identifying genotoxic compounds that show differential cytotoxicity against isogenic chicken DT40 cell lines with known DNA damage response pathways - wild type cell line (AID 743012); also: nearly all actives have a fitted effect of over 60% in size; also: potency is read from the fitted curve at half-maximal effect
Outline: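 Quantitative HTS on parental DT40 cells: 40 h compound treatment at 37 C/5% CO2, with viability then determined by CellTiter-Glo luminescence. Values serve as the DNA repair-proficient reference for differential cytotoxicity.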

[9] = qHTS assay for identifying genotoxic compounds that show differential cytotoxicity against isogenic chicken DT40 cell lines with known DNA damage response pathways - Rev3 mutant cell line (AID 743014); also: nearly all actives have a fitted effect of over 55% in size; also: potency is read from the fitted curve at half-maximal effect
[10] = qHTS assay for identifying genotoxic compounds that show differential cytotoxicity against isogenic chicken DT40 cell lines with known DNA damage response pathways - Rad54/Ku70 mutant cell line (AID 743015); also: nearly all actives have a fitted effect of over 60% in size; also: potency is read from the fitted curve at half-maximal effect
[11] = qHTS assay to identify small molecule antagonists of the androgen receptor (AR) signaling pathway - cell viability counter screen (AID 743033; also: nearly all actives have a fitted effect of over 45% in size)
[12] = target: Androgen receptor (Homo sapiens) (UniProt P10275); test: qHTS assay to identify small molecule antagonists of the androgen receptor (AR) signaling pathway (AID 743035; active = well fitted inhibition curve with a large enough effect in the signal ratio in the repeat runs, not every such curve was filed as active; the % refers to the signal ratio)
Chain of Androgen receptor (Homo sapiens) (P10275 whole entry, looked up): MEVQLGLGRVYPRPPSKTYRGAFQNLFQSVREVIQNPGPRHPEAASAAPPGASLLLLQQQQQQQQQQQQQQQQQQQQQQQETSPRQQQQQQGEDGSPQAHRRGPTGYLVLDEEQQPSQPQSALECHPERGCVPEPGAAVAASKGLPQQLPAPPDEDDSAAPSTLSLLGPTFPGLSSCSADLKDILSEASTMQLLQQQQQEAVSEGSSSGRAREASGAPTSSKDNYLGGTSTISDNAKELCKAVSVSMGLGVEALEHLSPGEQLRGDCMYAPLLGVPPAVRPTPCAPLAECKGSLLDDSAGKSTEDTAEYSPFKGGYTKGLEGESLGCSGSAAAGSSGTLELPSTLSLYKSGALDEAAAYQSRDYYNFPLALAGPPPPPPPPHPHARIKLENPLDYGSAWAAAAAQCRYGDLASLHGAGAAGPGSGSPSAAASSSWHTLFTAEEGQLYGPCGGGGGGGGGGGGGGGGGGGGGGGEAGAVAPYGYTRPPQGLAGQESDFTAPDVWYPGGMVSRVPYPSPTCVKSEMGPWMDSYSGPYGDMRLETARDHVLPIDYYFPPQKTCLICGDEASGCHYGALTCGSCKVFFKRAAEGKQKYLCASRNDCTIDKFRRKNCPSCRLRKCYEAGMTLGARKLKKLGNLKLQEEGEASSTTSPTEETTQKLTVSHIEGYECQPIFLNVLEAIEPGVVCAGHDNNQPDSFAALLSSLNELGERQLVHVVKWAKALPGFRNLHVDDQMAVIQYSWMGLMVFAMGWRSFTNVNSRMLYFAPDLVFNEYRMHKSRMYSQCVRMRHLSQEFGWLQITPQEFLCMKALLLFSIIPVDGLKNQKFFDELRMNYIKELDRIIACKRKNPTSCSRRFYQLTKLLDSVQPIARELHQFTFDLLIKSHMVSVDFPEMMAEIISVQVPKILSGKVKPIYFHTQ
Outline: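 Cell line: GeneBLAzer AR-UAS-bla GripTite (HEK293). Stimulus: R1881 added after compound. Exposure: 16 h, 37C, 5% CO2. Readout: LiveBLAzer B/G FRET fluorescence after 2 h at room temperature.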

[13] = target: Androgen receptor (Homo sapiens) (UniProt P10275); test: qHTS assay to identify small molecule agonists of the androgen receptor (AR) signaling pathway (AID 743036; active = well fitted activation curve with a large enough effect in the signal ratio in the repeat runs, with a control signal flat, not every such curve was filed as active; the % refers to the signal ratio)
Outline: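 In this Tox21 qHTS, 2,000 HEK293 AR-bla cells per well were incubated with compounds for 16 h at 37C and 5% CO2. Fluorescence intensity was recorded 2 h after adding LiveBLAzer B/G FRET substrate at room temperature.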

[14] = target: Androgen receptor (Homo sapiens) (UniProt P10275); test: qHTS assay to identify small molecule agonists of the androgen receptor (AR) signaling pathway using the MDA cell line (AID 743040; also: nearly all actives have a fitted effect of over 20% in size)
Outline: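 Cells plated, 5 h at 37C/0% CO2; compound or DMSO pinned; 16 h at 37C; ONE-Glo added; luminescence measured after 30 min at room temperature. Reporter line: MDA-kb2 with MMTV-luciferase responsive to AR and GR.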

[15] = qHTS assay to identify small molecule antagonists of the androgen receptor (AR) signaling pathway using the MDA cell line - cell viability counter screen (AID 743041; also: nearly all actives have a fitted effect of over 45% in size)
Outline: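 Cells were plated at 3,000 per well and left 5 h. Compounds in DMSO were then pinned in, followed by R1881. After 16 h at 37C, CellTiter-Fluor fluorescence gave viability.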

[16] = target: Androgen receptor (Homo sapiens) (UniProt P10275); test: qHTS assay to identify small molecule antagonists of the androgen receptor (AR) signaling pathway using the MDA cell line (AID 743042; also: nearly all actives have a fitted effect of over 55% in size)
Outline: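 Antagonist mode: compounds plus R1881 agonist added to MDA-kb2 AR-luc cells, incubated 16 h at 37C. Luciferase reporter luminescence quantified, with multiplexed CellTiter-Fluor readout for cell viability.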

[17] = qHTS assay to test for compound auto fluorescence at 460 nm (blue) in HepG2 cells (AID 720687)
Outline: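 Blue-channel autofluorescence (Ex/Em 405/460 nm, triamterene-equivalent) was measured after 1 hr compound exposure at 37 C, 5% CO2. Cells were HepG2, plated overnight at 37 C in MEM plus 10% FBS.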

[18] = target: Glucocorticoid receptor (Homo sapiens) (UniProt P04150); test: qHTS assay to identify small molecule agonists of the glucocorticoid receptor (GR) signaling pathway (AID 720691; active = well fitted activation curve with a large enough effect in the signal ratio in the repeat runs, not every such curve was filed as active; the % refers to the signal ratio)
Chain of Glucocorticoid receptor (Homo sapiens) (P04150 whole entry, looked up): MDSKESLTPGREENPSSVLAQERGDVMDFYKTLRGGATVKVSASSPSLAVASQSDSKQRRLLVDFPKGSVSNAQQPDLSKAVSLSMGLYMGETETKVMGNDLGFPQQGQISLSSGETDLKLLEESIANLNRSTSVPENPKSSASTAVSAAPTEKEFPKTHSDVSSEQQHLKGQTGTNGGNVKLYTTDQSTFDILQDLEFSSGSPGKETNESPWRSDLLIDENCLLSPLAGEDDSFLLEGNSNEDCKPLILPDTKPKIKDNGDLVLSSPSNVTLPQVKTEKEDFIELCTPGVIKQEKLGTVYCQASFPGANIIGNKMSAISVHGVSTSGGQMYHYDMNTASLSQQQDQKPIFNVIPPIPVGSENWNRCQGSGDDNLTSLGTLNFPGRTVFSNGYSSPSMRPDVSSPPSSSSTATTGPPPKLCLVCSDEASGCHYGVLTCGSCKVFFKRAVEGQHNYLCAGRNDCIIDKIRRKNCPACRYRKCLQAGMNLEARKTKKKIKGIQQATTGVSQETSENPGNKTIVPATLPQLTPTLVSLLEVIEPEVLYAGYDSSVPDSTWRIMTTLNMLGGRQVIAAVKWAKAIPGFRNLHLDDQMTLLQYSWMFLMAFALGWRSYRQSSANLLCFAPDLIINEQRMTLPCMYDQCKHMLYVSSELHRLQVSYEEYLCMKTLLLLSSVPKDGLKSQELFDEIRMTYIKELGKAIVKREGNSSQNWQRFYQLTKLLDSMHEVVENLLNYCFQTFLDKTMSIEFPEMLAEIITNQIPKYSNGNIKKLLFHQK
Outline: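 Beta-lactamase reporter activity, read as fluorescence intensity, was measured in GR-bla HeLa cells exposed to compounds for 18 h at 37 C and then loaded with LiveBLAzer B/G FRET substrate for 2 h at room temperature.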

[19] = target: Glucocorticoid receptor (Homo sapiens) (UniProt P04150); test: qHTS assay to identify small molecule antagonists of the glucocorticoid receptor (GR) signaling pathway (AID 720692; active = well fitted inhibition curve with a large enough effect in the signal ratio in the repeat runs, not every such curve was filed as active; the % refers to the signal ratio)
Outline: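 Fluorescence from cleaved LiveBLAzer B/G FRET substrate reports GRE-driven beta-lactamase in HeLa cells; compounds are tested against 5 nM dexamethasone (final) over 18 h at 37 C, substrate incubation 2 h at room temperature.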
% is scaled to controls: 0 for no effect and ±100 for the full control effect.

COC(C)CCO (stereo not given)
inactive: outcome [1] | outcome [2] | outcome [3] | outcome [4] | outcome [5] | outcome [6] | outcome [7] | Potency [8] | Potency [9] | Potency [10] | outcome [11] | Potency [12] | outcome [13] | Potency [14] | Potency [15] | outcome [16]

Cc1nnc(SCC2=C(C(=O)O)N3C(=O)[C@@H](NC(=O)Cn4cnnn4)[C@H]3SC2)s1
inactive: outcome [1] | outcome [2] | outcome [3] | outcome [4] | outcome [5] | outcome [6] | outcome [17] | outcome [7] | Potency [8] | Potency [9] | Potency [10] | outcome [11] | Potency [15]

CCCOCCC
inactive: outcome [1] | outcome [2] | outcome [4] | outcome [5] | outcome [6] | outcome [17] | Potency [18] | Potency [19] | outcome [7] | Potency [9] | outcome [11] | Potency [15]

O=C(C(Cl)Cl)N1CCOC12CCCCC2
active: Potency [9] 6.86 µM
inactive: outcome [1] | outcome [2] | outcome [3] | outcome [4] | outcome [5] | outcome [6] | outcome [17] | Potency [18] | Potency [19] | outcome [11]

COc1cc(C)ccc1C(C)C
inactive: outcome [1] | outcome [2] | outcome [3] | outcome [4] | outcome [5] | outcome [6] | outcome [7] | Potency [9] | Potency [15]

CO[Si](C)(C)OC
inactive: outcome [1] | outcome [2] | outcome [3] | outcome [4] | outcome [5] | outcome [6] | outcome [17] | Potency [18] | outcome [7] | outcome [11] | Potency [15]

CN1C(=O)CC(c2ccccc2)C1=O (stereo not given)
inactive: outcome [1] | outcome [2] | outcome [4] | outcome [5] | outcome [6] | outcome [17] | Potency [18] | Potency [19] | outcome [7] | Potency [9] | Potency [10] | Potency [15]

Cc1cc(NS(=O)(=O)c2ccc(N)cc2)nc(C)n1
inactive: outcome [1] | outcome [2] | outcome [3] | outcome [4] | outcome [5] | outcome [6] | outcome [17] | outcome [7] | Potency [8] | Potency [9] | outcome [11]

CC(C)C[C@H](NC(=O)OCC1c2ccccc2-c2ccccc21)C(=O)O
inactive: outcome [1] | outcome [2] | outcome [3] | outcome [4] | outcome [5] | outcome [6] | outcome [17] | outcome [7] | Potency [8] | Potency [9] | Potency [10] | outcome [11] | Potency [15]

CCCCCCCCCC#N
inactive: outcome [1] | outcome [2] | outcome [3] | outcome [4] | outcome [5] | outcome [6] | outcome [17] | Potency [18] | outcome [7] | Potency [9] | outcome [11] | Potency [15]

Oc1ccccc1F
inactive: outcome [1] | outcome [2] | outcome [4] | outcome [5] | outcome [6] | outcome [17] | Potency [18] | outcome [7] | Potency [8] | Potency [9] | Potency [10] | outcome [11] | Potency [15]

CC/C=C\CCOC(=O)C(C)C
inactive: outcome [1] | outcome [2] | outcome [3] | outcome [4] | outcome [5] | outcome [6] | outcome [17] | Potency [18] | outcome [7] | Potency [10] | outcome [11] | Potency [15]

CCN(CCCc1ccccc1)CCCc1ccccc1
active: Potency [8] 2.02 µM | Potency [9] 1.27 µM | Potency [10] 2.27 µM
inactive: fluorescence, % of fluorescein [1] 0.159% [at 18.6 µM] | fluorescence, % of fluorescent control [2] -0.0197% [at 18.6 µM] | fluorescence, % of Rose Bengal [4] -0.137% [at 18.6 µM] | fluorescence, % of fluorescent control [5] 0.009% [at 18.6 µM] | fluorescence, % of fluorescein control [6] 0.0299% [at 18.6 µM] | fluorescence, % of fluorescent control [17] -0.0033% [at 18.6 µM] | outcome [7] | outcome [11] | Potency [15]

CC1(O)CSC(C)(O)CS1 (stereo not given)
inactive: outcome [1] | outcome [2] | outcome [3] | outcome [4] | outcome [5] | outcome [6] | outcome [17] | Potency [18] | outcome [7] | outcome [11] | Potency [12] | outcome [13] | Potency [14] | Potency [15] | outcome [16]
active: Potency [9] 61.1 µM | Potency [10] 61.1 µM

Cc1ccc([N+](=O)[O-])c(N)c1
inactive: outcome [1] | outcome [2] | outcome [3] | outcome [4] | outcome [5] | outcome [6] | Potency [18] | outcome [7] | Potency [9] | Potency [10] | outcome [11]
